High-throughput results (PubChem BioAssay)
Rows were chosen to be rich in hits. Some 3.4% of all compounds tested hit in one or more screens of this group.
MITF inh: inhibitors of human MITF. O75030. AlphaScreen MITF homodimerization, bead proximity signal. 650,000 tested, 0.91% active. inhibition, % at 2.6 µM; in the data active means inhibition above about 50%
FBW7 act: activators of human E3 ligase FBW7; AlphaScreen FBW7–phospho-cyclin E peptide binding, activator screen; normalized activity (activation), % at 26.1 µM; 650,000 tested, 0.13% active; Q969H0; in the data active means normalized activity above about 1.9%;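 further: purified mutant Fbw7 with reduced substrate affinity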
GPR151 ag: activators of human GPR151; Q8TDV0; PathHunter beta-arrestin GPR151 cells, luminescence; activation, % at 11.2 µM; 650,000 tested, 1% active; in the data active means activation above about 4.9%
TEAD-YAP inh: TEAD-YAP interaction inhibition; HEK-TIYL cells, TEAD-Gal4/YAP UAS-luciferase luminescence; inhibition, % at 9.12 µM; 640,000 tested, 1.4% active; AID 1259422; in the data active means inhibition above about 32%
GPR151 confirm: confirmation of human GPR151 activators | GPR151 PathHunter beta-arrestin cells, luminescence, 90 min; % of EA-reagent control over plate median | shares compounds with GPR151 ag | activation, % at 11.2 µM | 6,700 tested, under 10 active | AID 1508609;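 active means mean percent activation across replicates above the confirmation screen cutoff of 4.91%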
GPR119 ag: counter-screen for GPR151 activators: effect on human GPR119 | shares compounds with GPR151 ag | activation, % at 11.2 µM | 6,700 tested, 0.3% active | GPR119 PathHunter beta-arrestin cells, luminescence, 90 min; 0 = compound-well median, 100 = enzyme-acceptor control;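 active means mean percent activation in the counterscreen above 29.09%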;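 further: counterscreen on off-target GPR119 to flag nonselective hits from the GPR151 activator screen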
Large screens that a line does not name were inactive (follow-up assays come after a bar, where shown); ! = repeats disagree.

O=C1C2C3C=CC(O3)C2C(=O)N1c1ccccc1Cl (centres undefined)	none
COC(=O)c1ccc(/C=C2\NC(=S)N(c3ccc(OC)cc3)C2=O)cc1	GPR151 ag 6.7 | GPR151 confirm inactive | GPR119 ag inactive
O=C(O)c1c[nH]c2c(Cl)c(Cl)ccc2c1=O	none
COC(=O)c1ccccc1OCCOCCOc1cccc2cccnc12	none
CCOc1ccc(/C=C2\SC(=S)N(C(C)C(=O)O)C2=O)cc1 (centres undefined)	GPR151 ag 11 | GPR151 confirm inactive | GPR119 ag inactive
COc1ccc(O[C@H]2C=C[C@@H](c3ccccc3)O[C@@H]2CO/N=C2/[C@H]3CCn4c(=O)n(-c5ccccc5)c(=O)n4[C@H]3[C@H](O)[C@@H]3O[C@H]23)cc1	GPR151 ag 6.7 (no result: TEAD-YAP inh) | GPR151 confirm inactive | GPR119 ag inactive
CC1(C)C2CCC1(CS(=O)(=O)Nc1cc(C(=O)Nc3ccc4c(c3)OCCO4)ccc1N1CC3CC(C1)c1cccc(=O)n1C3)C(=O)C2 (centres undefined)	none
CCCCc1ccc(C2=N/C(=C\c3ccccc3)C(=O)O2)cc1	GPR151 ag 6.4 | GPR151 confirm inactive | GPR119 ag inactive
O=C(Nc1ccc(-c2cn[nH]n2)cc1)C1COc2ccc(Cl)cc2C1 (centres undefined)	none
O=C(/C=C\c1ccc([N+](=O)[O-])cc1)Nc1nnc(-c2cccs2)o1	GPR151 ag 6.7 | GPR151 confirm inactive | GPR119 ag inactive
CCCN1CCC(N(C(=O)Nc2ccccc2C(=O)NCc2ccccc2)C2CC2)CC1	none
CCOc1cc(/C=C2/N=C(c3cccc(C)c3)OC2=O)ccc1OS(C)(=O)=O	GPR151 ag 13 | GPR151 confirm inactive | GPR119 ag inactive
O=C(CSc1nc(-c2ccccc2)cs1)NC(=O)Nc1ccc2c(c1)OCCO2	none
CC1=C(C(=O)OCc2ccc3c(c2)OCO3)C(c2cccc(Cl)c2)NC(=O)N1 (centres undefined)	GPR151 ag 6.6 | GPR151 confirm inactive | GPR119 ag inactive
COc1cccc(CN(CCN(C)C)C(=O)[C@@H](Cc2ccc(-c3cn[nH]c3)cc2)NC(=O)C(C)O)c1 (some centres undefined)	GPR151 ag 5.1 | GPR151 confirm inactive | GPR119 ag inactive
COCCCNC(=O)c1ccc(OC)cc1	none
CCc1cc(=O)[nH]c(NC2CCN(CC(=O)Nc3cccc(C(F)(F)F)c3)CC2)n1	none
C/C(CCc1ccccc1)=N/Nc1ccc([N+](=O)[O-])cc1	GPR151 ag 8.0 | GPR151 confirm inactive | GPR119 ag inactive
CCN(CC)CCN1C(=O)CCCc2sc3c(c21)CCCC3	none
CCOC(=O)C(CCCCCOc1ccc(OC)cc1)C(=O)OCC	none
CN(C)c1cccc(Nc2nc(Nc3ccccc3)c3ncn(-c4ccsc4)c3n2)c1	GPR151 ag 5.6 | GPR151 confirm inactive | GPR119 ag inactive
COc1ccc(NC(=O)/C=C/c2ccc([N+](=O)[O-])cc2)c(OC)c1	none
COC(=O)C1=C(NC(=O)COc2ccc(Cl)cc2)CCS1	GPR151 ag 6.1 | GPR151 confirm inactive | GPR119 ag inactive
Cc1ccc(C)c(OCCCN2CCOCC2)c1	none
O=C(c1cccc(F)c1)N1CCN(Cc2cccc(Br)c2)CC1	none
Cc1ccc(OCC(=O)NC2CCCCC2)cc1C	none
O=C(Oc1ccc(-c2ccccc2)cc1)N1CCOCC1	GPR151 ag 5.8 | GPR151 confirm inactive | GPR119 ag inactive
CCOC(=O)c1c(NC(=O)C(CC)Sc2nc(C)cc(C)n2)sc2c1CCCC2 (centres undefined)	none
O=C(Cc1ccc(F)cc1)NCC(c1ccsc1)N1CCCCCC1 (centres undefined)	GPR151 ag 6.9 | GPR151 confirm inactive | GPR119 ag inactive
CCOc1ccc(NC(=O)Cn2c(-n3nc(C)cc3C)nc(C)cc2=O)cc1	GPR151 ag 9.1 | GPR151 confirm inactive | GPR119 ag inactive
COc1ccc(NCCC(=O)c2ccc([N+](=O)[O-])cc2)c(OC)c1	GPR151 ag 5.2 | GPR151 confirm inactive | GPR119 ag inactive
Cc1noc(C)c1NC(=O)N1CCC2(CC1)NCCc1c2[nH]c2ccc(Cl)cc12	none
COc1ccccc1NC(=O)CSc1nnc(CCNC(=O)c2ccc(C)cc2)n1C	GPR151 ag 6.1 | GPR151 confirm inactive | GPR119 ag inactive
CCN(CC)C(=O)Cn1cnc2sc(C(=O)Nc3cc(C)ccc3OC)c(C)c2c1=O	GPR151 ag 4.9 | GPR151 confirm inactive | GPR119 ag inactive
CC(c1ccco1)N(C)Cc1ccc(C(N)=O)c(=O)[nH]1 (centres undefined)	none
COc1ccc(C2CNCC2c2nc3ccc(-c4cn[nH]c4)cc3[nH]2)cc1 (centres undefined)	GPR151 ag 6.0 | GPR151 confirm inactive | GPR119 ag inactive
